High-throughput results as filed in PubChem BioAssay.
Hits are enriched below; roughly 2.9% of the tested compounds scored in any of these assays.
RAM network inh: inhibitors of the yeast RAM network, primary screen, dse1pr::URA3 reporter, 5-FOA selection; S. cerevisiae dse1pr::URA3 reporter, 5-FOA growth OD615, 2 d; analog-sensitive cbk1-as2 kinase mutant strain; inhibition, % at 50 µM; hit rate 1.8% among 190,000;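 active = inhibition above a set limit, 3 SD over mean compound inhibition, cut at about 8.4% in these data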;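 note: 0% = DMSO-only wells with no growth and 100% = 10 µM 1-NA-PP1 full growth; inhibition rescues growth on 5-FOA so higher OD means more RAM inhibition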
NR1D1 modulator: modulators of Rev-erb alpha DNA binding, primary screen, biochemical, FITC-DNA, fluorescence polarization, uHTS; Nuclear receptor subfamily 1 group D member 1 (Homo sapiens), P20393; Rev-erbα–FITC-DNA binding, 90 min; activity, % at 10 µM; hit rate 0.79% among 370,000; AID 1259318, 2017;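 active = activity above about 14%, limit read from the data; passing the limit was not always enough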;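 note: 0% = DMSO wells with 35 nM protein and 100% = DMSO wells with 750 nM protein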
Target sequence (P20393 whole entry, looked up): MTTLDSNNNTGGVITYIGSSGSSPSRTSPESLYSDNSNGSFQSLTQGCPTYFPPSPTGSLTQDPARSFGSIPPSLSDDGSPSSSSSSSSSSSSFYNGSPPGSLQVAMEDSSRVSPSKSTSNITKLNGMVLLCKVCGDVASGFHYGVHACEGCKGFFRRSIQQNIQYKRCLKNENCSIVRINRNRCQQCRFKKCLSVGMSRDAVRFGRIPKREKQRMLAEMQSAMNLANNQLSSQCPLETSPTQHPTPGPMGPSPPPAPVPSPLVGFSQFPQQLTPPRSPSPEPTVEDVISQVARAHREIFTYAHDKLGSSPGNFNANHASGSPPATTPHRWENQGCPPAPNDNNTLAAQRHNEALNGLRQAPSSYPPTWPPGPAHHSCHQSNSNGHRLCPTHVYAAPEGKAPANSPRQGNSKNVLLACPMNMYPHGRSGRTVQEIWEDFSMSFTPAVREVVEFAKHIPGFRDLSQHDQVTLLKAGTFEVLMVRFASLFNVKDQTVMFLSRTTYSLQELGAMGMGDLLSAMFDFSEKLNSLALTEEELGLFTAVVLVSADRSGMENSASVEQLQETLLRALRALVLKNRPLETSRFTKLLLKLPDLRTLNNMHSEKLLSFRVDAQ
PGE2 EP2 inh: human EP2 receptor antagonists, primary screen, TR-FRET cAMP, C6 glioma cells. inhibition, % at 25 µM. hit rate 0.52% among 260,000. Prostaglandin E2 receptor EP2 subtype (Homo sapiens), P43116. C6 glioma cells expressing human EP2; cells stimulated with saturating PGE2;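 active = percent inhibition above 40 after rounding to a whole number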;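 note: rat C6 glioma host cells with rolipram phosphodiesterase inhibitor present; the protocol text gives 20 µM as final concentration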
PG9 binder: binders of HIV-1 gp120 antibody PG9, primary screen, biochemical, TR-FRET | AID 624416, 2012 | hit rate 0.43% among 360,000 | inhibition, % at 6.7 µM | HIV-1 gp120 / PG9 antibody interaction | TR-FRET gp120-PG9 antibody binding; in the data active = inhibition above about 8.5%
SKN-1 inh: suppressors of acrylamide-induced Pgst-4::GFP reporter in worms, primary screen, SKN-1 inhibitor project, whole organism, uHTS, GFP/RFP fluorescence ratio, strain VP596; C. elegans VP596 Pgst-4::GFP/RFP ratio, 24 h; AID 624304, 2012; hit rate 0.49% among 360,000; inhibition, % at 21.8 µM;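 active = interference check ratio from 0.5 to 1.5 plus GFP to RFP signal ratio inhibition reaching or exceeding a fixed threshold, cut at about 30% in these data, passing the limit was not always enough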
EP2 modulator: EP2 receptor modulators, cAMP readout, primary screen, cell-based, HTRF cAMP, PGE2 stimulation | Prostaglandin E2 receptor EP2 subtype (Homo sapiens), P43116 | EP2-expressing cells, cAMP HTRF FRET, PGE2 co-stimulation | induction, % at 25 µM | AID 940, 2007 | hit rate 0.83% among 260,000;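 active = compounds whose cAMP rise, as percent of the full-agonist control response, exceeds 60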;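 note: rat C6 glioma line stably carrying human EP2 under a CMV promoter; the protocol text gives 20 µM as final concentration; 100% = response of wells given 1 µM PGE2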
The depositor's hits bear a star.

Results for CCOCCCNC(=S)N(CCCO)Cc1cc2ccc(OC)cc2[nH]c1=O ?
PGE2 EP2 inh: 25.4; EP2 modulator: -34.2

How did CC(C)(C)c1nc(SCC(=O)c2ccc(F)cc2)c2ccccc2n1 do in these assays?
PGE2 EP2 inh: 6.6; EP2 modulator: 69.5*

Results for CCSc1cc(N2CCCC2)nc(-c2ccccc2)n1 ?
RAM network inh: 0.0; NR1D1 modulator: -7.5; PGE2 EP2 inh: 7.4; PG9 binder: 0.2; SKN-1 inh: 11.2; EP2 modulator: 64.0*

What do the screens show for `CCOCc1c(C(=O)Nc2ccccc2N2CCN(C)CC2)oc2ccccc12`?
NR1D1 modulator: 5.8; PG9 binder: 1.4; SKN-1 inh: 14.6

How did CC(=O)Nc1ccc2c(c1)Cc1c-2cc(Br)c(N)c1Br do in these assays?
NR1D1 modulator: -14.3; PG9 binder: -1.6; SKN-1 inh: 37.3*

Results for Cc1c(C(=O)Nc2ccccc2F)sc2nc3n(c(=O)c12)CCC3 ?
NR1D1 modulator: -1.8; PG9 binder: -1.8; SKN-1 inh: 0.5

How did COc1ccccc1CN(Cc1cc2cccc(C)c2[nH]c1=O)C(c1nnnn1C(C)(C)C)C(C)C (configuration not stated) do in these assays?
PGE2 EP2 inh: 12.1; EP2 modulator: 87.6*

How did Cc1cc2cc(CNC(=S)NCc3ccccc3)ccc2n1C do in these assays?
RAM network inh: 6.5; NR1D1 modulator: -4.5; PGE2 EP2 inh: 5.0; PG9 binder: -1.4; SKN-1 inh: 36.0*; EP2 modulator: -42.4

How did COc1cc(N=c2ssnc2Cl)c(OC)cc1Cl do in these assays?
RAM network inh: -1.2; NR1D1 modulator: 0.9; PGE2 EP2 inh: 6.6; PG9 binder: 2.4; SKN-1 inh: 19.5; EP2 modulator: -51.5

How did O=C(COc1ccc(S(=O)(=O)NCc2ccccc2)cc1)N1CCCC1 do in these assays?
PGE2 EP2 inh: 10.0; EP2 modulator: -22.1

Results for CCCn1c(=O)c(C(=O)Nc2ccc(Cl)cc2Cl)c(O)c2ccccc21 ?
PGE2 EP2 inh: 7.4; EP2 modulator: 15.0

How did CC(=O)N1CCCc2cc(C(O)CN3CCC(C)CC3)ccc21 (configuration not stated) do in these assays?
PGE2 EP2 inh: 4.2; EP2 modulator: -43.6

Results for O=C(/C=C/Nc1ccc(F)cc1F)c1ccco1 ?
RAM network inh: 1.6; NR1D1 modulator: -1.7; PGE2 EP2 inh: 6.2; PG9 binder: -0.9; SKN-1 inh: 45.1*; EP2 modulator: 5.1

What do the screens show for `CCn1c(=O)n(CC(=O)N2C(C)CCCC2C)c2cccnc21` (configuration not stated)?
EP2 modulator: -24.0

How did CCN1C(=O)/C(=C2\SC(=S)N(CCCOC)C2=O)c2ccccc21 do in these assays?
RAM network inh: 9.5*; NR1D1 modulator: -5.4; PGE2 EP2 inh: 5.2; PG9 binder: 0.2; SKN-1 inh: 12.3; EP2 modulator: 39.3

How did COc1ccc(O)c(CN[C@@H]2CCC(=O)N[C@H]2c2cc(F)cc(F)c2)c1 do in these assays?
PGE2 EP2 inh: 5.4; EP2 modulator: -44.3

How did Cc1ccccc1NC(=O)c1sc(Cl)nc1-c1ccccc1 do in these assays?
RAM network inh: 0.1; NR1D1 modulator: -2.3; PGE2 EP2 inh: 12.7; PG9 binder: -0.5; SKN-1 inh: 9.4; EP2 modulator: 14.8

Results for COc1ccccc1CNC(=O)C(=O)Nc1nccs1 ?
RAM network inh: 1.8; NR1D1 modulator: -1.6; PGE2 EP2 inh: 12.8; PG9 binder: -2.2; SKN-1 inh: 3.0; EP2 modulator: -16.0

Results for CCOC(=O)c1nn(-c2ccc(OC)cc2)c(=O)c(C#N)c1C ?
PGE2 EP2 inh: 73.6*; EP2 modulator: -33.0

How did COc1ccc(-c2ccnc(SCC(=O)c3ccc(OC)c(OC)c3)n2)cc1 do in these assays?
RAM network inh: 4.7; NR1D1 modulator: 3.6; PGE2 EP2 inh: 10.0; PG9 binder: 0.2; SKN-1 inh: -7.7; EP2 modulator: 9.2

Results for COC(=O)C1=C(C)N=c2s/c(=C/c3cccs3)c(=O)n2C1c1ccc(F)cc1 (configuration not stated) ?
RAM network inh: 1.6; NR1D1 modulator: 2.1; PGE2 EP2 inh: 6.2; PG9 binder: -1.7; SKN-1 inh: 35.2*; EP2 modulator: 35.2

How did CCCN1C(=O)/C(=C/c2c(NCCCOC(C)C)nc3c(C)cccn3c2=O)SC1=S do in these assays?
RAM network inh: 9.4*; PGE2 EP2 inh: 4.9; SKN-1 inh: 15.3; EP2 modulator: 4.7

How did CCCCCCOC1(c2ccccc2)OC(=O)c2ccccc21 (configuration not stated) do in these assays?
RAM network inh: 0.6; NR1D1 modulator: 3.8; SKN-1 inh: 6.8; EP2 modulator: 42.2

How did COc1cc(O)c(CC=C(C)C)c(O)c1C(=O)CCc1ccc(O)cc1 do in these assays?
NR1D1 modulator: 2.8; PGE2 EP2 inh: 75.8*; PG9 binder: -1.6; SKN-1 inh: -1.9; EP2 modulator: -4.0

What do the screens show for `CCOc1ncnc2c1oc1nc(CC(C)C)c3c(c12)CC(C)(C)OC3`?
RAM network inh: 10.0*; NR1D1 modulator: -0.6; PGE2 EP2 inh: 9.3; PG9 binder: -0.2; SKN-1 inh: -1.0; EP2 modulator: 50.8

How did COc1cc(OC)cc(-c2cc3nc4c(c(NCCCn5ccnc5)n3n2)CCCC4)c1 do in these assays?
PGE2 EP2 inh: 16.5; EP2 modulator: -41.5

How did CCCc1nc(-c2ccc(-c3ccc(C)cc3)nc2OCC)no1 do in these assays?
PGE2 EP2 inh: 12.3; EP2 modulator: 69.3*

What do the screens show for `CC(C)(C)NC(=O)C1N(c2ccccc2)C(=O)C2C(C(=O)NCc3cccs3)C3C=CC21O3` (configuration not stated)?
PGE2 EP2 inh: 15.0; EP2 modulator: -11.9

How did Cc1cc(OCC=C(Cl)Cl)c2ccccc2n1 do in these assays?
PGE2 EP2 inh: 8.2; EP2 modulator: -26.6
